This is an account of results in PubChem BioAssay (NCATS).

Test [1] in a line: Cytometric Cell-Based qHTS for Inhibitors of the mTORC1 Signaling Pathway in MEF (Tsc2-/-, p53-/-) Cells (AID 2660).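 Note: percent of cells above a phospho-rpS6 to PI ratio cutoff in each well; series mostly up to about 38 µM.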 The gist of the method:
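Tsc2-/-, p53-/- MEFs (empty vector) exposed to compound 24 h at 37 C, fixed, stained with Alexa-488 anti-phospho-rpS6 Ser235/236 and propidium iodide. Acumen laser scanning; phospho-S6/PI ratio thresholded against 7.5 nM rapamycin, reported as % positive cells.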
In general terms: Quantitative high-throughput screening tests each substance at several concentrations.

Test [2] can be described thus: High Content Imaging Cell-Based qHTS for Inhibitors of the mTORC1 Signaling Pathway in MEF (Tsc2-/-, p53-/-) Cells (AID 2666).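 Note: percent of cells scored positive for phospho-rpS6 Ser235/236 immunostaining by imaging.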 The gist of the method:
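Inhibition of rpS6 phosphorylation is measured by immunofluorescence imaging in empty-vector Tsc2-/-, p53-/- mouse embryonic fibroblasts after 24 hrs compound exposure at 37 degree Celsius. Results are reported as % positive cells per well.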

Test [3] in a line: High Content Imaging Cell-Based qHTS for Inhibitors of the mTORC1 Signaling Pathway in MEF Cells (AID 2667).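 Note: Tsc2-/- p53-/- MEFs stably re-expressing wild-type Tsc2 exposed 24 h; series mostly up to about 38 µM.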 The method, boiled down:
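Fixed-cell imaging of phospho-S6 (Ser235/236, Alexa-488) after 24 hrs of compound treatment at 37 degree Celsius. Signal was normalized to Hoechst, and thresholds from the highest and lowest wells split cells into % active versus % non-active.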

Test [4] can be described thus: Cytometry Cell-Based qHTS for Inhibitors of the mTORC1 Signaling Pathway in MEF cells (AID 2668).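 Note: Tsc2-/- p53-/- mouse embryonic fibroblasts stably re-expressing wild-type Tsc2; percent cells positive for phospho-rpS6 Ser235/236 relative to propidium iodide stain; series mostly up to about 38 µM.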 The gist of the method:
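Read-out: phospho-rpS6 Ser235/236 immunofluorescence normalized to propidium iodide intensity, scored as % active cells against a rapamycin (7.5 nM) threshold. Cells: Tsc2-/-, p53-/- MEFs stably expressing WT Tsc2, compound-treated 24 hrs at 37 degree Celsius.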

In test [5] the target is Ubiquitin carboxyl-terminal hydrolase 2 (Homo sapiens) (UniProt O75604). The test can be described thus: qHTS Validation Assay for Inhibitors of Ubiquitin-specific Protease USP2a Using CHOP2 as the Reporter (AID 463106). The method, boiled down:
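Inhibition is expressed relative to NEM as the full-inhibition control, with concentration-response curves classed by fit quality, magnitude and activity. Enzyme (USP2 core, 10nM) meets 25nM Ub-CHOP2 after compound preincubation; readings are taken at 60min.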

The target in test [6] is DNA polymerase III PolC-type (Bacillus subtilis (strain 168)) (UniProt P13267). The test can be described thus: qHTS Validation Assay for the Inhibitors of DNA Replication in Gram-Positive Bacteria (AID 485295).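 Note: reconstituted holoenzyme with PolC plus beta clamp SSB and primase; PicoGreen fluorescence of double-stranded DNA made on primed circular M13 template; series mostly up to about 57 µM.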 The gist of the method: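 PicoGreen fluorescence (ex 480–485/em 535–540 nm) reports dsDNA synthesized on ssM13Gori template with dNTPs/NTPs. Enzyme: holoenzyme rebuilt from purified PolC, beta subunit, SSB and primase. Compound preincubated before substrate addition; RT throughout.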
DNA polymerase III PolC-type (Bacillus subtilis (strain 168)), sequence (P13267 whole entry, looked up): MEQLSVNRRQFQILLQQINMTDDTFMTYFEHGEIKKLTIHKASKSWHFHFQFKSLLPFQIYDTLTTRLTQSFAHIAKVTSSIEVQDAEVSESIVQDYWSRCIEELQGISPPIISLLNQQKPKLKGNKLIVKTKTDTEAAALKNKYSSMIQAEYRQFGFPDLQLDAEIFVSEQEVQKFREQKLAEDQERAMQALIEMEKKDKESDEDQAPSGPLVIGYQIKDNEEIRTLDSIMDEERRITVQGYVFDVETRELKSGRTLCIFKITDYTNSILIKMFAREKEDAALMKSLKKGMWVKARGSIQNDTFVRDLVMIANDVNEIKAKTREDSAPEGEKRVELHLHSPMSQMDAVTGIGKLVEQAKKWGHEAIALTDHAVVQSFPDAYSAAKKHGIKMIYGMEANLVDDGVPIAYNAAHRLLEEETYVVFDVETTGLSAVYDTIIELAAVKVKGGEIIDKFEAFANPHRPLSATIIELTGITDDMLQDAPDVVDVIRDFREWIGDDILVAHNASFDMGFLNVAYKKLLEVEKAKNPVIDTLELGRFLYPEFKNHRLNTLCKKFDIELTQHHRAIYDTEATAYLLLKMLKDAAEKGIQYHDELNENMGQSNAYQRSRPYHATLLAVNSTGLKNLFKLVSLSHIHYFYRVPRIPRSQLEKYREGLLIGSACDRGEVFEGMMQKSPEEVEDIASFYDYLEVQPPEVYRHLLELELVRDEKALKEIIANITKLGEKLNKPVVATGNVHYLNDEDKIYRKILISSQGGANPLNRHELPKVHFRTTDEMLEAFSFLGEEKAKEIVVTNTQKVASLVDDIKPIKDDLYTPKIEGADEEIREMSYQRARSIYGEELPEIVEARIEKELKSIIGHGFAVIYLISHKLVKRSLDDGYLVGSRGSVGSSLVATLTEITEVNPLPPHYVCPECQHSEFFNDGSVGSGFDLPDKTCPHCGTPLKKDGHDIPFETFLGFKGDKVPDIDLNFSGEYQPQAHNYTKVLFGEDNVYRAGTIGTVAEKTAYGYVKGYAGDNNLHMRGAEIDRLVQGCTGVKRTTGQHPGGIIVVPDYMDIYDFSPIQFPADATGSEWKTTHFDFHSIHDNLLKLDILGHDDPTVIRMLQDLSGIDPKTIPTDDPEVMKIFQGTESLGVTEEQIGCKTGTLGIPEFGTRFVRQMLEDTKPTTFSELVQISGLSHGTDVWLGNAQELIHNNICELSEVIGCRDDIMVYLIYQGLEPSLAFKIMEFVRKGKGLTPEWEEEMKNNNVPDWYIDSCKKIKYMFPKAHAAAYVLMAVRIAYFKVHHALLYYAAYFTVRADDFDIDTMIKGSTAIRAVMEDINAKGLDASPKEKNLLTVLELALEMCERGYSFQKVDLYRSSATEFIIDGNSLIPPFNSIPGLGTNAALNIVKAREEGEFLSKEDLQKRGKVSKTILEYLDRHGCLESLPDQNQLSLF

For test [7], the target named is Tumor susceptibility gene 101 protein (Homo sapiens) (UniProt Q99816). Put plainly: qHTS Validation Assay for Iinhibitors of HIV-1 Budding by Blocking the Interaction of PTAP/TSG101 (AID 485342; calls by dose curve). The gist of the method: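 FP read-out: FITC-PTAP peptide, 50 nM final, binding Tsg101 binding domain, 10 uM final; 20 min r.t.; 10 mM HEPES pH 7.5, 0.15 M NaCl, 0.01% Tween 20, 3 mM EDTA, 0.1 mM TCEP.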
Tumor susceptibility gene 101 protein (Homo sapiens), sequence (Q99816 whole entry, looked up, the tested form may be a part): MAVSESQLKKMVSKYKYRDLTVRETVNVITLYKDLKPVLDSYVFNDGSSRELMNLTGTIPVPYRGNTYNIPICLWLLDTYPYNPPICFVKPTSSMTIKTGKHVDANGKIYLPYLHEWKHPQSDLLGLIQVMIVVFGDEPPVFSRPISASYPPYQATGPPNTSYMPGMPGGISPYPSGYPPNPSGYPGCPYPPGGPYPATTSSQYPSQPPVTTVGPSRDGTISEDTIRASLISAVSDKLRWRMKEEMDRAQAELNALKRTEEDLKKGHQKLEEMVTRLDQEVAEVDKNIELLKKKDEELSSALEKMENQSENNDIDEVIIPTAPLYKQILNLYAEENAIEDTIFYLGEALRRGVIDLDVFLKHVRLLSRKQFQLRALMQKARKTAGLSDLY

Test [8] can be described thus: qHTS Validation Assay to Find Inhibitors of Chronic Active B-Cell Receptor Signaling (AID 485345; active = well fitted curve in the direction sought with a large enough effect in the main read-out, with a control signal flat, not every such curve was filed as active). The method, boiled down: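 TMD8 ABC-DLBCL cells with dox-inducible green luciferase–IκBα fusion and red native luciferase; compounds 46 uM–3 nM, 4 h at 37C with doxycycline in 0.5% FBS IMDM. Green/red ratio normalized to basal and 10 uM MG-132.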
The target of test [9] is Beta-2 adrenergic receptor (Homo sapiens) (UniProt P07550). Put plainly: qHTS validation assay of beta-arrestin-biased ligands of beta2-adrenergic receptor (AID 485366). The method, boiled down:
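qHTS, Tango cells, 1500 cells/well, DMEM + 1% FBS. Cpd 18 hr at 37 degrees C. Luciferin/ATP/CoA detection mix, 15 min RT, luminescence read. %Activity from corrected signal; CRC fit, curve class.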

The nature of test [10]: Quantitative high throughput screen for delayed death inhibitors of the malarial parasite plastid, 96 hour incubation (AID 488745). Note: nearly all actives have a fitted effect of over 70% in size. Note: potency is the fitted concentration of half-maximal effect. The gist of the method: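 Readout is firefly luciferase luminescence from an integrated reporter in P. falciparum; lower signal marks inhibited growth. Cultures at 2% hematocrit and 0.1% parasitemia were treated with compound across two generations (96 h, 37 C, 5% CO2).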

The nature of test [11]: Quantitative high throughput screen for delayed death inhibitors of the malarial parasite plastid, 48 hour incubation (AID 488752). Note: nearly all actives have a fitted effect of over 65% in size. Note: potency is the fitted concentration of half-maximal effect. The method, boiled down:
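First, compound was pinned into RPMI 1640 medium containing 0.5% Albumax. Next, reporter-parasite-infected erythrocytes were added to 2% hematocrit and 0.1% parasitemia. After 48 h at 37 C under 5% CO2, luciferase detection reagent was added and luminescence read.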

Test [12] concerns the target Thioredoxin reductase 1, cytoplasmic (Rattus norvegicus) (UniProt O89049). The test can be described thus: qHTS Assay for Substrates of Mammalian Selenoprotein Thioredoxin Reductase 1 (TrxR1) (AID 488772).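 Note: series mostly up to about 57 µM; a drop in NADPH fluorescence below the no-compound background marks a TrxR1 substrate.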 The gist of the method:
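In this dual-purpose format, potential substrates are identified from the first fluorescence read after selenite addition, not from the 8-minute delta. Rat enzyme is preincubated with NADPH and then with compound at ~22 deg C.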

For test [13] the target is unchanged. Put plainly: qHTS Assay for Inhibitors of Mammalian Selenoprotein Thioredoxin Reductase 1 (TrxR1) (AID 488773). Note: nearly all actives have a fitted effect of over 40% in size. Note: potency is the fitted concentration of half-maximal effect. Particulars: Potency: inhibition. The method, boiled down: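 Inhibition is scored from the loss of NADPH fluorescence between first and last reads of an 8-min kinetic run. Selenite (400 uM) was the substrate, added after 15 min compound preincubation at room temperature.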

Test [14] deals with Flap endonuclease 1 (Homo sapiens) (UniProt P39748). The test can be described thus: qHTS Validation Assay for the Inhibitors of Human Flap endonuclease 1 (FEN1) (AID 488816). Note: potency is the fitted concentration of half-maximal effect. The gist of the method:
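Steps: add FEN1 (10 nM reagent) or buffer only; pin compounds; hold 15 min at room temperature; start with substrate, 50 nM final; read at 0 and 15 min; correct, normalize and fit a four-parameter Hill curve.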

Test [15] is described as follows: Validation screen for small molecules that induce DNA re-replication in MCF 10A normal breast cells (AID 463097). Note: nearly all actives have a fitted effect of over 60% in size. Note: potency is the fitted concentration of half-maximal effect. The method, boiled down:
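250 MCF 10A cells/well; compound pin-transferred; 48 hr, 37 C, 5% CO2; Hoechst 40 min; imaged 405/500-530 nm. Hits = more high-intensity nuclei.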

Test [16] concerns the target M-phase phosphoprotein 8 (Homo sapiens) (UniProt Q99549). Put plainly: qHTS Validation Assay for Inhibitors for MPP8 Chromodomain Interactions with Methylated Histone Tails (AID 488949). Note: nearly all actives have a fitted effect of over 55% in size. Note: potency is the fitted concentration of half-maximal effect. The method, boiled down: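 AlphaScreen read-out: streptavidin donor and nickel chelate acceptor beads (final 10 ug/mL), 30 min in the dark at RT. Complex of 50 nM MPP8 and 50 nM b-H3(1-18)K9me3 peptide had been exposed to compounds for 30 min beforehand.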

Test [17] addresses Chromobox protein homolog 1 (Homo sapiens) (UniProt P83916). The test can be described thus: qHTS Validation Assay for Inhibitors of HP1-beta Chromodomain Interactions with Methylated Histone Tails (AID 488953). Note: nearly all actives have a fitted effect of over 50% in size. Note: potency is the fitted concentration of half-maximal effect. The method, boiled down: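 Disruption of preformed HP1-beta:H3K9me3 peptide complexes (both 50 nM, PBS pH 7.4 with 0.01% Tween-20) is measured by AlphaScreen after 30 min compound exposure at room temperature, using streptavidin donor and nickel chelate acceptor beads at 10 ug/mL final.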

Test [18] addresses ATP-dependent 6-phosphofructokinase (Trypanosoma brucei brucei) (UniProt O15648). Put plainly: qHTS Validation Assay to Find Inhibitors of T. brucei phosphofructokinase (AID 485368). The gist of the method: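 Luminescent ADP detection measures PFK turnover of fructose-6-phosphate (0.5 mM) with ATP (0.1 mM) at pH 8.0. Reaction runs 45 min at room temperature with 1.25 nM enzyme; inhibitors tested as titrations up to 57 uM.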

Inconclusive results are not listed. Some structures have more than one record in an assay (separate samples or runs), and their calls can disagree. The source made the active and inactive calls. Unless noted, calls come from the whole dose curve; as a rule, active = well fitted curve in the direction sought with a large enough effect; inconclusive = small, poorly fitted or top-dose-only effect, or another doubt; inactive = no such curve, though single readings can be large; an effect the other way counts as inactive or inconclusive.

M-phase phosphoprotein 8 (Homo sapiens), sequence (Q99549 whole entry, looked up): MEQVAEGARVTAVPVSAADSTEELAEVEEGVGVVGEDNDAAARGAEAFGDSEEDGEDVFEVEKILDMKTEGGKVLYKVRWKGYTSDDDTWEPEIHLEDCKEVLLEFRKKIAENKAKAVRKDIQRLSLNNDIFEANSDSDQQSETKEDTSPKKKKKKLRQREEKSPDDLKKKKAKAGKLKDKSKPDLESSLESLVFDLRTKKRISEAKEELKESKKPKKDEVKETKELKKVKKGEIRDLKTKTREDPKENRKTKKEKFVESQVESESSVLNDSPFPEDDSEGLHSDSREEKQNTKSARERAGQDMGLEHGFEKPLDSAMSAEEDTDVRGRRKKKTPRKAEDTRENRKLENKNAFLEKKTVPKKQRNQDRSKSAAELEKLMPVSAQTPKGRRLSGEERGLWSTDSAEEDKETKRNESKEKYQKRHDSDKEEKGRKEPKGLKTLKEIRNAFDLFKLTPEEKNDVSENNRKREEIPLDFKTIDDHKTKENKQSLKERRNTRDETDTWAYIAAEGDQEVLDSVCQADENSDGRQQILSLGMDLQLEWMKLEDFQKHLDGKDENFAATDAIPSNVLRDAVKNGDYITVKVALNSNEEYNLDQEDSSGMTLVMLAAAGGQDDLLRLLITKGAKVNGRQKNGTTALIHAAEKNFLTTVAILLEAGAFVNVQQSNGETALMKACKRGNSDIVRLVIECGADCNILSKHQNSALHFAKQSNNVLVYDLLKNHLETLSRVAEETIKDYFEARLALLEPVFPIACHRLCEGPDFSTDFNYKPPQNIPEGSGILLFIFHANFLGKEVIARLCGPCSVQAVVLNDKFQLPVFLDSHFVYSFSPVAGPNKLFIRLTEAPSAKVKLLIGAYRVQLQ
Flap endonuclease 1 (Homo sapiens), sequence (P39748 whole entry, looked up): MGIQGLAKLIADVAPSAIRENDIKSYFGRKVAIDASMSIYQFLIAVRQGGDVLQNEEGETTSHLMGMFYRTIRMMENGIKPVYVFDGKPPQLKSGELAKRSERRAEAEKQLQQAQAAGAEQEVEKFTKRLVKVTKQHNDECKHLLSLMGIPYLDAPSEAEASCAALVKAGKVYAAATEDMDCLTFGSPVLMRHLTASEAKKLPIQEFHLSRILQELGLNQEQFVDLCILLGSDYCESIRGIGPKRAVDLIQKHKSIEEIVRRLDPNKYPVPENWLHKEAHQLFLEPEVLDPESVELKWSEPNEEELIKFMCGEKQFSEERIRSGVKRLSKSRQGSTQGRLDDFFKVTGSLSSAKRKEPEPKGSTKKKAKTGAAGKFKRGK
Ubiquitin carboxyl-terminal hydrolase 2 (Homo sapiens), sequence (O75604 whole entry, looked up): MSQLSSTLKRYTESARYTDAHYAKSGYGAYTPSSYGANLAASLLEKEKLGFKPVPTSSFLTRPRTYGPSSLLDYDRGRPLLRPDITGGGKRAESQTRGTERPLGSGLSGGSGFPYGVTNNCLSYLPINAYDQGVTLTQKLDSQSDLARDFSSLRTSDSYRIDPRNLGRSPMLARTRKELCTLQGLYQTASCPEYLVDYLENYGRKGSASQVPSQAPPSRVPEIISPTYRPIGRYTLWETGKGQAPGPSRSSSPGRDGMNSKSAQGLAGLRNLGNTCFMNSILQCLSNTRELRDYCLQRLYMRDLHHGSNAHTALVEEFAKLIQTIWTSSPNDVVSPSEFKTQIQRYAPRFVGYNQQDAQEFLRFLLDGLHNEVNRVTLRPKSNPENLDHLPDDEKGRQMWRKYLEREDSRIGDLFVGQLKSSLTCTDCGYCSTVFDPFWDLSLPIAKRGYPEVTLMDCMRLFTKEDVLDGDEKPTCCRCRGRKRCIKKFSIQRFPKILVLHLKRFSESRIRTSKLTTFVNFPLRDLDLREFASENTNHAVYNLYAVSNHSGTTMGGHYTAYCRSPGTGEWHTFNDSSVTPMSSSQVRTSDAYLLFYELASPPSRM
Thioredoxin reductase 1, cytoplasmic (Rattus norvegicus), sequence (O89049 whole entry, looked up): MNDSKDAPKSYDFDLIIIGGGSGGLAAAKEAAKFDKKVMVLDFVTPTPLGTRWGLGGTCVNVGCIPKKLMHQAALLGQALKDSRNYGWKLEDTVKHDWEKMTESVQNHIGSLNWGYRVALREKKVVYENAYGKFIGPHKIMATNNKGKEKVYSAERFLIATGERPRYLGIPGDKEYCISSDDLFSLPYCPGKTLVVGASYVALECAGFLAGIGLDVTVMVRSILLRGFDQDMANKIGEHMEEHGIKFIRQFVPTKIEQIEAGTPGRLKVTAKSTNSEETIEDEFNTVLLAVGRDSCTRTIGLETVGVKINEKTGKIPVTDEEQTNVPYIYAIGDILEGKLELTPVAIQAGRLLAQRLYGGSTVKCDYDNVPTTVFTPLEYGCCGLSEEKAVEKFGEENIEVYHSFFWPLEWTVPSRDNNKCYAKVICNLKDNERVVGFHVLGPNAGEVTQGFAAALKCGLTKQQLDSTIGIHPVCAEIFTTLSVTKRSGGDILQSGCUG
Beta-2 adrenergic receptor (Homo sapiens), sequence (P07550 whole entry, looked up): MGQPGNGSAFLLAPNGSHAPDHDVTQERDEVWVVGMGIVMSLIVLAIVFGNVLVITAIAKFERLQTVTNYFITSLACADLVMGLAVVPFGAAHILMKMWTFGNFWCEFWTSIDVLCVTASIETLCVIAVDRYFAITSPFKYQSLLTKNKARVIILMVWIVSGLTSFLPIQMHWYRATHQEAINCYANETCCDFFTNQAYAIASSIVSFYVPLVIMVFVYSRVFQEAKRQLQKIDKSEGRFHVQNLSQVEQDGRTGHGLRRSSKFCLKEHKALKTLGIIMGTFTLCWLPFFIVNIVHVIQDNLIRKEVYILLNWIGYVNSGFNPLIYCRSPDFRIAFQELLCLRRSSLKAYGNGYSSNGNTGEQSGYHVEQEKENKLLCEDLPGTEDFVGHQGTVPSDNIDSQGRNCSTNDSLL
Chromobox protein homolog 1 (Homo sapiens), sequence (P83916 whole entry, looked up): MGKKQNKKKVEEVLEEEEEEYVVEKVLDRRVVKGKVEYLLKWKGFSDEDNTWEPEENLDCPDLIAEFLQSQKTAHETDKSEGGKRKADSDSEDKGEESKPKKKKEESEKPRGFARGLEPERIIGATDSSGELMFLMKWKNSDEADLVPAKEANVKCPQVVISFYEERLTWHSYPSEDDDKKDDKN

On to `O=C(c1cc(O)c(O)c([N+](=O)[O-])c1)c1ccccc1F`, for which the result in test [1], in test [7], in test [8] and in test [9] was inactive. Further, the Potency entry in test [2], in test [3], in test [4], in test [5], in test [6] and in test [10] was “inactive” throughout. Moreover, the Potency result in [11], in [12] and in [13] was “inactive” in each case. In addition, the Potency in test [14] is 21.2 µM (active).
In the case of `Fc1ccc(C(OCCCc2cnc[nH]2)c2ccc(F)cc2)cc1`, the compound was classed as inactive in test [1], in test [7] and in [9]. Moreover, the Potency entry in [2], in test [3], in test [4], in test [15], in [5] and in [6] was “inactive” throughout. The Potency entry in test [12], in test [13] and in test [14] was “inactive” throughout. The Potency in test [10] was 2.62 µM (active); in test [11] it was 6.57 µM (active); in test [16], 50.1 µM (active); in [17] it was 39.8 µM (active).
For the compound `CC(C)NC[C@H](O)COc1cccc2[nH]ccc12`, the compound was classed as inactive in [1], in [8] and in test [9]. For the same compound, the Potency result in [2], in test [3], in test [4], in test [15], in [5] and in test [6] was “inactive” throughout. In addition, the Potency result in test [10], in [11] and in [12] was “inactive” in each case.
Take `CC(C)(C)c1ccc(S(=O)(=O)/C=C/C#N)cc1`: the compound was classed as inactive in test [1], in test [7] and in [9]. Further, the Potency entry in test [2], in [3], in [4], in [5], in test [6] and in test [12] was “inactive” each time. Further, in test [14], the Potency entry is “inactive”. In addition, the Potency in test [15] was 1.12 µM (active); in test [13] it was 0.377 µM (active); in test [16], 20 µM (active) and inactive; in test [17], 44.7 µM (active).
Take `Oc1cc2c(cc1O)CN(C(=S)NCCc1ccc(Cl)cc1)CCC2`: the compound was classed as inactive in test [1], in test [7] and in test [9]. The Potency result in test [2], in test [3], in [4], in test [5], in test [6] and in [12] was “inactive” throughout. In addition, the Potency entry in test [14] is “inactive”. Moreover, the Potency was 3.55 µM (active) in test [15]; 39.8 µM (active) and inactive in test [16]; 44.7 µM (active) in [17].
`CCN1/C(=C/C(C)=O)Sc2ccc(OC)cc21`: the call in test [1], in [7] and in [9] was inactive. The Potency entry in test [2], in test [3], in [4], in [15], in test [5] and in test [6] was “inactive” throughout. The Potency result in test [18], in [10], in test [11], in [13] and in test [16] was “inactive” throughout.
Take `OC[C@H]1O[C@@H](n2cnc3c(NC4CCCCC4)ncnc32)[C@H](O)[C@@H]1O`: the call in [1] and in [9] was inactive. Further, the Potency entry in [2], in test [3], in test [4], in test [15], in test [5] and in test [6] was “inactive” in each case. Also, the Potency entry in [10], in test [11], in [12], in test [13], in [14] and in test [16] was “inactive” in each case. Further, the Potency entry in test [17] was “inactive”.
Turning to `Nc1ncnc2c1ncn2[C@@H]1O[C@H](COP(=O)(O)CP(=O)(O)OP(=O)(O)O)[C@@H](O)[C@H]1O`, the result in test [1], in test [7], in [8] and in [9] was inactive. Besides, the Potency entry in [2], in test [3], in [4], in test [5], in test [6] and in test [18] was “inactive” throughout. In addition, the Potency result in test [12], in [13], in [14] and in [17] was “inactive” throughout.
